Compound activity (PubChem)
Sampled rows, rich in hits. Any-hit rate of the full collection: about 18%.
PLK1 PBD block = PLK1 (human) polo-box domain binding inhibition; P53350; 360,000 compounds, 2.8% hits; Potency, µM, usual class: inhibitors; AID 720504; Plk1 PBD binding of FITC phosphopeptide, fluorescence polarization; also: series mostly up to about 57 µM; nearly all actives have a fitted effect of over 65% in size
Target sequence (P53350 whole entry, looked up, the tested form may be a part): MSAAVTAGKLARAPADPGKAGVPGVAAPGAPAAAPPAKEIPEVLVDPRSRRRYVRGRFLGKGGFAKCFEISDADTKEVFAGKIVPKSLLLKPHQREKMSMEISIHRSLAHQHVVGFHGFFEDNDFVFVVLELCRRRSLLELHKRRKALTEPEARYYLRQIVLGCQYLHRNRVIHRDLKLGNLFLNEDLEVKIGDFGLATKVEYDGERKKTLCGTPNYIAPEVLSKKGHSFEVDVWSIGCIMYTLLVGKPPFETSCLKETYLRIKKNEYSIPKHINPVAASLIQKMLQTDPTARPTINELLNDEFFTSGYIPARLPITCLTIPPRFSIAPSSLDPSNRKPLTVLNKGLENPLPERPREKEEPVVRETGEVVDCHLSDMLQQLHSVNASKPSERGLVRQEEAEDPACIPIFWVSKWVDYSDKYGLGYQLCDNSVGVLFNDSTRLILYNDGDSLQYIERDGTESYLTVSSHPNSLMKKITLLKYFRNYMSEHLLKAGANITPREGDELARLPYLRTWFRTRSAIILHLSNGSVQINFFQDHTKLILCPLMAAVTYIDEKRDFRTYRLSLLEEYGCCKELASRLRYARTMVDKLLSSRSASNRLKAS
TDP1 cell noCPT = qHTS for Inhibitors of human tyrosyl-DNA phosphodiesterase 1 (TDP1): qHTS in cells in absence of CPT | DT40 Tdp1-/- hTDP1 cells, no CPT, ATP luminescence, 48 h | Potency, µM (doses to about 46.2 µM), actives largely listed as inhibitors | 420,000 compounds, 15% hits | AID 686978, 2013; also: nearly all actives have a fitted effect of over 55% in size
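Chicken DT40 Tdp1-/- cells stably complemented with human TDP1 were seeded at 400 cells/well with DMSO in place of 20 nM camptothecin. After compound pinning, cells grew at least 48 hr at 37 °C; viability read by CellTiter-Glo luminescence.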
KAT2A inh = inhibitors of human GCN5L2 histone acetyltransferase; GCN5L2 HAT assay, ThioGlo1 CoA-SH fluorescence; Potency, µM (series often up to 58.9 µM), usual class: inhibitors; 390,000 compounds, 0.21% hits
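Enzyme at 20nM final was mixed with library compounds for 15 min at room temperature. Peptide H3(1-25) at 75uM, acetyl-CoA at 70uM and ThioGlo1 at 50uM were then added. Plates were read immediately and after 20 min (Ex340nm/Em540nm).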
TDP1 inh = blocks human tyrosyl-DNA phosphodiesterase 1; Potency, µM (top dose mostly 130 µM), usual class: inhibitors; recombinant TDP1, AlphaScreen DNA substrate cleavage; 350,000 compounds, 0.28% hits; Q9NUW8; AID 485290; also: nearly all actives have a fitted effect of over 40% in size
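E. coli-derived human Tdp1, 1 nM final. Cpd preinc 15 min RT; substrate 15 nM final, 5 min RT; AS bead mix 10 ug/ml final, 10 min RT. Signal loss = tyrosine-FITC cleavage. No-enzyme wells = max signal.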
VDR inh = vitamin D3 receptor (human) inhibition. P11473. VDR-SRC2-3 peptide fluorescence polarization, 2 h. Potency, µM, usual class: inhibitors. 400,000 compounds, 0.93% hits. AID 504847
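Signal is fluorescence polarization, reporting how far test compounds block the interaction of VDR with the SRC2-3 coregulator peptide after a 2 h room-temperature incubation.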
DT40 TDP1 CPT = growth inhibition of DT40 Tdp1-/-;hTDP1 cells with camptothecin (screen for TDP1 inhibitors); chicken DT40 Tdp1-/-;hTDP1 cells + 20 nM CPT, ATP luminescence, 48 h; Potency, µM (top dose mostly 46.2 µM), most hits filed as inhibitors; 420,000 compounds, 12% hits; also: nearly all actives have a fitted effect of over 55% in size
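Cell growth measured by CellTiter-Glo luminescence after a minimum 48 h, 37 C compound exposure with 20 nM CPT in Tdp1-knockout DT40 cells stably expressing hTDP1, seeded 400/well; qHTS titration format.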
A number is an active result; i = inactive; ? = inconclusive; nt = no result shown; ! = not confirmed by another sample. Calls follow the shape of the dose curve; as a rule, active = well fitted curve in the direction sought with a large enough effect; inconclusive = small, poorly fitted or top-dose-only effect, or another doubt; inactive = no such curve, though single readings can be large; an effect the other way counts as inactive or inconclusive.

SMILES	PLK1 PBD block	TDP1 cell noCPT	KAT2A inh	TDP1 inh	VDR inh	DT40 TDP1 CPT
Cc1ccc(C)c(NC(=O)Cn2cnc3c(oc4ccccc43)c2=O)c1	i	i	i	i	i	i
Cc1sc2ncnc(Nc3ccc(N4CCOCC4)cc3)c2c1-c1ccccc1	i	?	i	i	i	16.4µM
COc1ccc(-c2cnc3c(NC(C)=O)cc(-c4ccc(C(=O)NC5CC5)cc4)cn23)cc1OC	i	23.1µM	nt	nt	nt	23.1µM
CCN(CC)CCOC(=O)c1ccc(NC(=O)CCCN2C(=O)S/C(=C/c3ccc(OC)cc3)C2=S)cc1	i	21µM	i	i	i	?
COc1ccc(-c2ccc(N(C)C)cc2)cc1C1C2C=CCC(C)C2C(=O)N1Cc1ccccc1 (centres undefined)	nt	nt	nt	i	i	nt
O=C(NCc1ccccc1F)c1ccc(CSc2nc3cccnc3n2Cc2ccccc2)cc1	nt	i	i	i	i	i
Cc1ccc(SCC(Cc2ccccc2)N2CCN(CCc3ccccc3)CCC2=O)cc1 (centres undefined)	nt	nt	nt	i	i	nt
CCc1ccccc1NS(=O)(=O)c1ccc2c(c1)CCCN2C(=O)C1CCC1	nt	20.6µM	i	i	i	?
CCCOc1ccc(N2C(=O)CC(NCCCN3CCC(C(N)=O)CC3)C2=O)cc1 (centres undefined)	i	?	nt	nt	i	25.9µM
CCOc1ccc(/C=N/NC(=O)c2nnn(-c3nonc3N)c2CN2CCC(C)CC2)cc1	i	?	i	i	i	i
Cc1cc(C)cc(NC(=O)COC(=O)COc2ccc(N(C)S(=O)(=O)c3cccs3)cc2)c1	i	i	i	i	i	i
O=[N+]([O-])c1ccc(Cn2cc(-c3cccc(C(F)(F)F)c3)nn2)cc1	i	15.8µM!	?	nt	i	?
CCC(C(=O)NCCc1ccc(OC)c(OC)c1OC)n1nc(C)c2sc3ccccc3c2c1=O (centres undefined)	nt	11.6µM	i	i	i	9.2µM
CCN1c2ccccc2-n2cccc2C12CCN(C(=O)Nc1ccccc1Br)CC2	nt	?	i	i	i	?
O=C(Cn1cnc2ccccc2c1=O)Nc1nnc(SCc2ccccc2)s1	i	i	i	i	i	?
C=CCc1cc(/C=C2/NC(=O)NC2=O)cc(OCC)c1O	i	?	i	i	i	i
CCC(=O)OCC(=O)[C@@]1(OC(=O)CC)[C@H](C)C[C@H]2[C@H]3[C@H]([C@@H](O)C[C@@]21C)[C@@]1(C)C=CC(=O)C=C1C[C@H]3Cl	nt	i	nt	nt	nt	i
CCc1ccc(NC(=O)CSc2n[nH]c(=O)n2C2CC2)cc1	i	i	i	i	i	i
O=C(CSc1ncnc2sc3c(c12)CCCC3)c1ccco1	i	?	i	i	i	?
O=C1c2cc(S(=O)(=O)N3CCOCC3)ccc2-c2ccc(S(=O)(=O)N3CCOCC3)cc21	nt	i	nt	i	i	i
Cc1cnc(-n2ncc(C(=O)N[C@H]3CCCCNC3=O)c2C2CC2)nc1-c1cccs1	nt	i	nt	nt	nt	i
CCn1nnc(NC(=O)CSc2ccc(Cl)cc2)n1	27µM	i	i	i	i	i
Cc1ccc(-c2onc(C)c2C)cc1S(=O)(=O)N1CCOc2ccccc21	i	21µM	i	i	i	18µM
CC(=O)c1ccc(NC(=O)COC(=O)CCN2C(=O)c3cccc([N+](=O)[O-])c3C2=O)cc1	i	i	i	i	i	i
CC(=O)CSc1ncnc2sc3c(c12)CCC(C)C3 (centres undefined)	23.8µM	i	i	i	i	i
SMILES	PLK1 PBD block	TDP1 cell noCPT	KAT2A inh	TDP1 inh	VDR inh	DT40 TDP1 CPT
O=C(N/N=C(\CC(=O)c1cccs1)C(F)(F)F)c1cccnc1	i	23µM	i	i	i	?
Cc1nc(-c2ccc(F)cc2)sc1CCNC(=O)c1ccccc1	nt	23.1µM	i	i	i	14.6µM
O=C1NN(c2ccccc2)C(=O)/C1=C/c1ccc(Sc2cccc3ccccc23)o1	12µM	i	i	i	?	i
COc1ccccc1CNc1ncnc2c1nc1n2CCCC1	nt	8.2µM	i	i	i	?
Cc1c(CCC(=O)NCCc2ccccc2F)c(=O)oc2cc(O)ccc12	nt	?	i	i	i	?
N=c1n(Cc2ccccc2)c2ccccc2n1CC(O)c1ccco1 (centres undefined)	i	23µM	i	i	i	21µM
O=C(O)c1ccc(S(=O)(=O)/N=C2\C=C(Nc3ccccc3F)C(=O)c3ccccc32)cc1	30µM	i	i	i	32µM	i
Cc1cc(C)cc(OCC(=O)Nc2ccc(Cl)c(-c3nc4ncccc4o3)c2)c1	nt	?	i	i	i	18µM
COc1cc(OC)c(NC(=O)C(CC(C)C)N2Cc3ccccc3C2=O)cc1Cl (centres undefined)	nt	?	i	i	i	15µM
COc1ccc(OC)c(NC(=O)CCCOc2cc(=O)n(C)c3ccccc23)c1	nt	?	i	i	i	?
O=C(c1cc(COc2c(F)cccc2F)on1)N1CCC(c2ccccc2Cl)C1 (centres undefined)	i	i	i	i	i	i
O=S(=O)(c1ccc2[nH]c3c(c2c1)CCCCC3)N1CCN(c2cccc(Cl)c2)CC1	nt	11.6µM	i	i	i	18.4µM
O[C@@H]1CCN2Cc3ccccc3N=C12	nt	nt	?	i	3.5µM	nt
Cc1ccccc1CN1C(=O)C(O)(CC(=O)c2ccncc2)c2ccccc21 (centres undefined)	i	3.26µM	i	i	i	4.61µM
